{
  "source": "PubChem BioAssay (NCI)",
  "note": "This is part of a sample that, as a whole, favours compounds with a hit. Of some 83,000 tested, about 20% had one in any assay.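 Single-dose data. Exposure time 48 hours. Values below 10 considered active.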 Unmarked numbers belong to inactive results. Active and inactive are the calls of the source.",
  "data": [
    {"tested_on": "KM12 colon", "assay": "NCI-60 one-dose screen, 48 h (100 = growth as untreated, 0 = no growth, -100 = all killed)", "conditions": "10 µM unless noted", "experimental": "Growth inhibition of the KM12 human tumor cell line is measured as a screen for anti-cancer activity. Cells are grown in 96 well plates and exposed to the test compound for 48 hours. Compounds are tested at a single concentration, which is 10^-5 M for most compounds. The reported endpoint is percent growth (GI% or GIPRCNT), where numbers from 0 - 100% represent growth inhibition, and numbers from -100% - 0 represent cell death. For example, a value of 40 represents 60% growth inhibition. A value of 0 means no net growth occurred over the course of the experiment. A value of -40 indicates 40% of cells at the beginning of the experiment died by the end of the experiment. A value of -100 means all cells are dead at the end of the experiment.\nNCI-60 Human Tumor Cell Lines Screen was performed using the standard one-dose NCI protocol, which is described in more detail at https://dtp.cancer.gov/discovery_development/nci-60/default.htm.\nCompounds with GIPRCNT values below 10 were considered active. Activity score was based on GIPRCNT using the following formula: […]\nScore is 0 for GIPRCNT values of 100 or above, 50 for GIPRCNT values of 0, and 100 for GIPRCNT values of -100.", "values": [
      {"compound": "CC(C)(C)CC(C)(C)N(CSc1ccc(Cl)cc1)CSc1ccc(Cl)cc1", "growth": "33.5%"},
      {"compound": "N#Cc1ccc(C(F)(F)F)nc1N1CCC(C(=O)Nc2ccc(Cl)cc2)CC1", "growth": "91%"},
      {"compound": "CCOC(=O)c1[nH]c2cc(Cl)ccc2c1[C@@H](C(=O)NC(C)(C)C)N(CC)C(=O)CCCCC#Cc1cccc2c1CN(C1CCC(=O)NC1=O)C2=O", "note": "(stereo not given in full)", "growth": "10.3%"},
      {"compound": "Cc1ccc(N(CSc2ccc(Cl)cc2)CSc2ccc(Cl)cc2)cc1", "growth": "18.4%"},
      {"compound": "CCCCc1ccc(NC(=O)C(F)(F)F)cc1", "growth": "97.3%"},
      {"compound": "CCCN(CCC)c1ccc(/C=C/c2ccc3cc(OCC)ccc3n2)cc1", "growth": "128%"},
      {"compound": "O=C(N/N=C/c1ccc2c(c1)OCO2)c1cnn2c1NC(c1ccccc1)C2", "note": "(stereo not given)", "growth": "21.3%"},
      {"compound": "CC1SC(c2cccc(Oc3ccccc3)c2)N(CCc2cccs2)C1=O", "note": "(stereo not given)", "growth": "-25.2% (active)"},
      {"compound": "O=C1/C(=C/c2ccc(Oc3ccccc3)cc2)N=C(c2ccccc2)N1CCc1cccs1", "growth": "97.6%"},
      {"compound": "COc1ccc(-c2nc(Nc3ccc(F)cc3)nc(Nc3ccc4c(c3)nc(C)n4Cc3ccccc3)n2)cc1", "growth": "26%"},
      {"compound": "Cc1nn(CC(=O)O)c2c1C(=O)CC(C)(C)C2", "growth": "109%"},
      {"compound": "COc1ccc(-c2nc3sc(C)nn3c2-c2nc3cc(C)c(C)cc3[nH]2)cc1", "growth": "103%"},
      {"compound": "CCCCCCCCCCCCCCCC[N+]1(C)CCOCC1", "growth": "-94.4% (active)"},
      {"compound": "COc1ccc(S(=O)(=O)c2ccc(C(N)=O)cc2)cc1NC(=O)c1[nH]c(C)c2c1CCCCC2=O", "growth": "65.4%"},
      {"compound": "Cc1cccc2c(=O)c3c(sc12)c(NCCCN)nc1ccccc13", "growth": "-64.4% (active)"},
      {"compound": "O=C1C(N2CCOCC2)=Cc2cccc3cccc1c23", "growth": "95.8%"},
      {"compound": "FC(F)(F)Oc1ccc2c(c1)C[C@H]1C[C@@H](c3ccoc3)N2O1", "growth": "103%"},
      {"compound": "COc1cccc(OC(=O)c2ccccc2)c1OC(=O)c1ccccc1", "growth": "45.2%"},
      {"compound": "Cc1ccc2nc(NC(=O)CSC(=S)N3CCN(C)CC3)sc2c1", "growth": "111%"},
      {"compound": "Oc1ccc(Cl)cc1CNc1nc2ccccc2[nH]1", "growth": "13.2%"},
      {"compound": "CCN1CCN(c2nc3ccccc3c3c(=O)c4cc(F)ccc4sc23)CC1", "growth": "48.5%"},
      {"compound": "CC1(C)N=C(N)N=C(N)N1c1cccc(OCCOc2cccc([N+](=O)[O-])c2)c1", "growth": "22.2%"},
      {"compound": "COc1cc(/C=N/NC(=O)c2cnn3c2NC(c2ccccc2)C3)ccc1OC1CCCC1", "note": "(stereo not given)", "growth": "18.1%"},
      {"compound": "CN1CCc2cccc3c2C1Cc1ccc(O)c(O)c1-3", "note": "(stereo not given)", "growth": "96.4%"},
      {"compound": "Cc1nc2cc(Nc3nc(N4CCCCC4)nc(N4CCOCC4)n3)ccc2n1Cc1ccccc1", "growth": "18.3%"},
      {"compound": "COc1cc(C(F)(F)F)ccc1-c1cc(-c2ccc(F)cc2)n[nH]1", "growth": "88.1%"},
      {"compound": "COc1ccc(OC2=C(C#N)C(=N)N3c4ccccc4Sc4ccccc4C3N2)cc1", "note": "(stereo not given)", "growth": "97.7%"},
      {"compound": "O=C1NC(=O)C2(CCCC2C(=O)O)N1", "note": "(stereo not given)", "growth": "113%"},
      {"compound": "COc1cccc(OC)c1OC(=O)c1ccccc1", "growth": "109%"},
      {"compound": "O=C(CCCCCCC(=O)Nc1ccc2c(c1)/C(=C/c1ccc[nH]1)C(=O)N2)NO", "growth": "-14.4% (active)"},
      {"compound": "O=C1Nc2ccc(Cl)cc2/C1=N/N=C(c1ccccc1)c1ccccc1", "growth": "93.4%"},
      {"compound": "CC(=O)N(CC(O)CO)c1c(I)c(C(=O)NCCO)c(I)c(C(=O)NCC(O)CO)c1I", "note": "(stereo not given)", "growth": "103%"},
      {"compound": "Oc1ccc2ccccc2c1C1NN=C(c2ccccc2)S1", "note": "(stereo not given)", "growth": "23.3%"},
      {"compound": "COC(=O)C1C2CC3c4[nH]c5cc(OC)ccc5c4CCN3CC2CC(OC2CCCCO2)C1OC", "note": "(stereo not given)", "growth": "105%"},
      {"compound": "COc1cc(C(=O)N(C(C)C)C2CCCCC2)cc(OC)c1OC", "growth": "102%"},
      {"compound": "COC(=O)c1c2c(c(C)[n+]([O-])c1C)C(=O)C=C(NCc1ccc(Cl)cc1)C2=O", "growth": "-4.32% (active)"},
      {"compound": "COC1(OC)C2(Cl)C=C(c3ccccc3)C1(Cl)C(Cl)=C2Cl", "note": "(stereo not given)", "growth": "109%"},
      {"compound": "CN1CCc2c(Sc3ccc(C(=O)NO)cc3)c3ccccc3n2C1", "growth": "53.9%"},
      {"compound": "O=c1[nH]c(=O)n(Cc2ccc(F)cc2)cc1F", "growth": "106% [50 µM]"},
      {"compound": "O=S(=O)(/N=C1C=C/C(=N\\S(=O)(=O)c2ccccc2)c2ccccc2\\1)c1ccccc1", "growth": "101%"}
    ]}
  ]
}
